Paper PMC7862700, “An all-to-all approach to the identification of sequence-specific readers for epigenetic DNA modifications on cytosine”

What was measured:
Assay in all cases: DAPPL (digital affinity profiling via proximity ligation, sequencing); 10 mM Tris-HCl pH 7.5, 50 mM NaCl, 1 mM DTT, 4% glycerol, room temperature, 30 min; GST-TFs on glutathione beads, 16-mer random dsDNA library, 0.1% formaldehyde crosslink after washing; high values mean tight binding
GABPA = target: T1, GABPA (Homo sapiens, UniProt Q06546 1-454); conditions: protein: recombinant; tags: N-terminal GST; dsDNA, one strand shown
T1 sequence: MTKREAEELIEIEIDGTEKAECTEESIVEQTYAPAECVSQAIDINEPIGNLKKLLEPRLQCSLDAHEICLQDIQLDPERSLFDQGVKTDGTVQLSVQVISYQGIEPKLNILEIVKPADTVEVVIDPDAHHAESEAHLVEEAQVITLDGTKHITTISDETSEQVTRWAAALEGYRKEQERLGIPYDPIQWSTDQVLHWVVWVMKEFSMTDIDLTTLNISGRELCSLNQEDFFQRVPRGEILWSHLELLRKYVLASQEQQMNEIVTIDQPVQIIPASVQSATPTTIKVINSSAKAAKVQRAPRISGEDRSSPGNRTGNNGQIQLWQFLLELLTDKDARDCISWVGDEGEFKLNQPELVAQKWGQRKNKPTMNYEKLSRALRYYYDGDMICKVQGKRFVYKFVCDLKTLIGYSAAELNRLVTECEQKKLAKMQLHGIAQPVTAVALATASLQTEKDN
Summary of the method: (§1)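 Yeast served to express human transcription factors as GST fusions, which were then captured on glutathione beads and labelled with DNA barcodes. Pooled with a tag-only sample, they were incubated with 200 nmole of a 16-mer random double-stranded DNA library for 30 min at room temperature in Tris/NaCl/DTT/glycerol buffer, washed, crosslinked with 0.1% formaldehyde, ligated by proximity, amplified by PCR and sequenced. Dividing each hexamer's read frequency for a factor by its frequency for the tag-only sample gives the binding signal.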

ERG = target: T2, ERG (Homo sapiens, UniProt P11308 1-479); conditions: protein: recombinant; tags: N-terminal GST; dsDNA, one strand shown
T2 sequence: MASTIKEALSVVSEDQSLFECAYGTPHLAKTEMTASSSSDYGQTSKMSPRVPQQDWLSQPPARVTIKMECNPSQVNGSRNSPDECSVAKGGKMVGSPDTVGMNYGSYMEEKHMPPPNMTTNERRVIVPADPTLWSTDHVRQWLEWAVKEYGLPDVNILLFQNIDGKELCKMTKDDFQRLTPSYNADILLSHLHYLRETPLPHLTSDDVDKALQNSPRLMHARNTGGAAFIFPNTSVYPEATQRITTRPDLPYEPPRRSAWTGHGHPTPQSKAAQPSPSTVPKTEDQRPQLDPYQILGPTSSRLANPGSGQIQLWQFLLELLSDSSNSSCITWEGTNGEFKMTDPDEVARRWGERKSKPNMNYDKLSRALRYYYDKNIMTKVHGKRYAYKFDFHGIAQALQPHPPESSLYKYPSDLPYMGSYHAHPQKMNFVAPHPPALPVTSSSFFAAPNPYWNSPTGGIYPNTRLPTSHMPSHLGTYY
Summary of the method: as §1

SPI1 = SPI1 (Homo sapiens, UniProt P17947 1-270); conditions: protein: recombinant; tags: N-terminal GST; dsDNA, one strand shown
Summary of the method: as §1

SPIB = SPIB (Homo sapiens, UniProt Q01892 1-262); conditions: protein: recombinant; tags: N-terminal GST; dsDNA, one strand shown
SPIB, sequence (Q01892 whole entry): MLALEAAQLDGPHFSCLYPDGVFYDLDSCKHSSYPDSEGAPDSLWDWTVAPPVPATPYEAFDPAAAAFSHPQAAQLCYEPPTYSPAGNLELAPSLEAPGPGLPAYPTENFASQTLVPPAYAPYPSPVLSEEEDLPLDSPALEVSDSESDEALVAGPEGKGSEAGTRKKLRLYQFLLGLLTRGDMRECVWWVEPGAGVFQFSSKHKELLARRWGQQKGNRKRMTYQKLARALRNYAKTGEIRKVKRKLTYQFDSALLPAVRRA
Summary of the method: as §1

ELK3 = target: T3, ELK3 (Homo sapiens, UniProt P41970 1-407); conditions: protein: recombinant; tags: N-terminal GST; dsDNA, one strand shown
T3 sequence: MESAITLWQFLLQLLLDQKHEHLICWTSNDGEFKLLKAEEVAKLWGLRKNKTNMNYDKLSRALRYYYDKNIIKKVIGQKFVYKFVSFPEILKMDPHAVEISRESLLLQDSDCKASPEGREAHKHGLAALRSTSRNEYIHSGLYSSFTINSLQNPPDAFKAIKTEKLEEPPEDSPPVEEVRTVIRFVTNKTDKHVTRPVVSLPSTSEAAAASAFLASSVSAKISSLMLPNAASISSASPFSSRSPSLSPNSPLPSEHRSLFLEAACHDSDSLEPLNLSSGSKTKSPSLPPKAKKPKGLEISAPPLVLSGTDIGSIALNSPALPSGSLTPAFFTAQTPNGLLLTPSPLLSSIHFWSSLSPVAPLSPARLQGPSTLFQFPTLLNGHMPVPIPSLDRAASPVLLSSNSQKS
Summary of the method: as §1

HSF1 = HSF1 (Homo sapiens, UniProt Q00613 1-529); conditions: protein: recombinant; tags: N-terminal GST; chain copies: 3; dsDNA, one strand shown
HSF1, sequence (Q00613 whole entry): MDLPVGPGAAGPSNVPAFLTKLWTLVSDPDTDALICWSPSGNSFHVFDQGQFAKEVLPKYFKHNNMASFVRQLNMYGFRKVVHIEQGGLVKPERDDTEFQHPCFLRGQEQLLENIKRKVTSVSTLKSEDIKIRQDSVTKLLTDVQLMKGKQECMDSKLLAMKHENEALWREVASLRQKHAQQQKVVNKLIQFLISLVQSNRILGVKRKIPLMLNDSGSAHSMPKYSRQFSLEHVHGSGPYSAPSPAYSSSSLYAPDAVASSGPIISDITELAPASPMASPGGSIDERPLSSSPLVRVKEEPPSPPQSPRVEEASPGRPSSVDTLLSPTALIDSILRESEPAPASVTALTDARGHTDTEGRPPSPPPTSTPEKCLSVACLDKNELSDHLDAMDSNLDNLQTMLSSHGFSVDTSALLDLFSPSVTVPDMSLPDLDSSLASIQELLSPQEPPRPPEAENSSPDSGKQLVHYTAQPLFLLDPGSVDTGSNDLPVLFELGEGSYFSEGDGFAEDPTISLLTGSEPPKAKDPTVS
Summary of the method: as §1

ELK4 = target: T4, ELK4 (Homo sapiens, UniProt P28324-2 1-405); conditions: protein: recombinant; tags: N-terminal GST; dsDNA, one strand shown
T4 sequence: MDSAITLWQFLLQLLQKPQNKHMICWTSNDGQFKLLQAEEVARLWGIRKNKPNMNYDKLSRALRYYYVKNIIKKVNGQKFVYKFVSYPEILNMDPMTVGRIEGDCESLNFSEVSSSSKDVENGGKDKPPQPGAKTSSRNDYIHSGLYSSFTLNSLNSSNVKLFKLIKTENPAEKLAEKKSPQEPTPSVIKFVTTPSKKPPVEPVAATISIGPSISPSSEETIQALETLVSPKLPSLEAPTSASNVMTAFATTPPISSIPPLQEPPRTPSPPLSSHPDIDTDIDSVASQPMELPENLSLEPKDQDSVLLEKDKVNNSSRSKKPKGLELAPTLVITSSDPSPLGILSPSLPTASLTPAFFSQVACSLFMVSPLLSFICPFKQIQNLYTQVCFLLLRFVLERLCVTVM
Summary of the method: as §1

ETV2 = target: T5, ETV2 (Homo sapiens, UniProt O00321 1-342); conditions: protein: recombinant; tags: N-terminal GST; dsDNA, one strand shown
T5 sequence: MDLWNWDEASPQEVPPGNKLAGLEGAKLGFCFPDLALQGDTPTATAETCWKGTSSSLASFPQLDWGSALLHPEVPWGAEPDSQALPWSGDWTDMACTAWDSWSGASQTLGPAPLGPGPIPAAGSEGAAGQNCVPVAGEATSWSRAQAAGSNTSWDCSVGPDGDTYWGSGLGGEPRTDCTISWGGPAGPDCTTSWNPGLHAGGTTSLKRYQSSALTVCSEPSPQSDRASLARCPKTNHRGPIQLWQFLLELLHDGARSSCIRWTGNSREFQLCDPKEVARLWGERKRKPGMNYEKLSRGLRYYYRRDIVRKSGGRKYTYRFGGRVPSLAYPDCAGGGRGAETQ
Summary of the method: as §1

ELF3 = target: T6, ELF3 (Homo sapiens, UniProt P78545 1-371); conditions: protein: recombinant; tags: N-terminal GST; dsDNA, one strand shown
T6 sequence: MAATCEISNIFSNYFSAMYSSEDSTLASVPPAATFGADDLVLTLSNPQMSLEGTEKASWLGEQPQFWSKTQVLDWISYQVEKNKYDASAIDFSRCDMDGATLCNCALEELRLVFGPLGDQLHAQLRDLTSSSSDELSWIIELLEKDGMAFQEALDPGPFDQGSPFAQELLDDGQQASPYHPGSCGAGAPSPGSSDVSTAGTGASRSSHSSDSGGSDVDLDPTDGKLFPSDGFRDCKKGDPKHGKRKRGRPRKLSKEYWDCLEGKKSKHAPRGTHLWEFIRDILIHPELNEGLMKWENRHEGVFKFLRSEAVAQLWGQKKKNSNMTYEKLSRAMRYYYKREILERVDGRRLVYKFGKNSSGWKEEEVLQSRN
Summary of the method: as §1

CRX = CRX (Homo sapiens, UniProt O43186 1-299); conditions: protein: recombinant; tags: N-terminal GST; dsDNA, one strand shown
CRX, sequence (O43186 whole entry): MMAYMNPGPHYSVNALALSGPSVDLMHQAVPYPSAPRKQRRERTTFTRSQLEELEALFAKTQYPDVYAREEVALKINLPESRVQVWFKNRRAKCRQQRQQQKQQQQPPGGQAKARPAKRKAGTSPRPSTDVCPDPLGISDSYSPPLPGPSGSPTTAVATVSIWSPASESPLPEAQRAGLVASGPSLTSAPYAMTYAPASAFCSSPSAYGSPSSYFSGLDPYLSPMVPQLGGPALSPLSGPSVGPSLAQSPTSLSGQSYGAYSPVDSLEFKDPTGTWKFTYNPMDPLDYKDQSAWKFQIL
Summary of the method: as §1

ETV3L = target: T7, ETV3L (Homo sapiens, UniProt Q6ZN32 1-361); conditions: protein: recombinant; tags: N-terminal GST; dsDNA, one strand shown
T7 sequence: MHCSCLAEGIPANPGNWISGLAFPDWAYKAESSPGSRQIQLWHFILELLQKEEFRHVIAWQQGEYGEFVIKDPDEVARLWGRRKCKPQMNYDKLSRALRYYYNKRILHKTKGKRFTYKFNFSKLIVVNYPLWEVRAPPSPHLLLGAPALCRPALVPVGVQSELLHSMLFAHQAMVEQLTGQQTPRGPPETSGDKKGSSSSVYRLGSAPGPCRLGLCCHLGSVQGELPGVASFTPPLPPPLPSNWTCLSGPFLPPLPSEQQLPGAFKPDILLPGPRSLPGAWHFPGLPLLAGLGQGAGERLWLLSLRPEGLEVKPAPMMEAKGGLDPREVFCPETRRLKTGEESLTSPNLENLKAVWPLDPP
Summary of the method: as §1

ETS2 = target: T8, ETS2 (Homo sapiens, UniProt P15036 1-469); conditions: protein: recombinant; tags: N-terminal GST; dsDNA, one strand shown
T8 sequence: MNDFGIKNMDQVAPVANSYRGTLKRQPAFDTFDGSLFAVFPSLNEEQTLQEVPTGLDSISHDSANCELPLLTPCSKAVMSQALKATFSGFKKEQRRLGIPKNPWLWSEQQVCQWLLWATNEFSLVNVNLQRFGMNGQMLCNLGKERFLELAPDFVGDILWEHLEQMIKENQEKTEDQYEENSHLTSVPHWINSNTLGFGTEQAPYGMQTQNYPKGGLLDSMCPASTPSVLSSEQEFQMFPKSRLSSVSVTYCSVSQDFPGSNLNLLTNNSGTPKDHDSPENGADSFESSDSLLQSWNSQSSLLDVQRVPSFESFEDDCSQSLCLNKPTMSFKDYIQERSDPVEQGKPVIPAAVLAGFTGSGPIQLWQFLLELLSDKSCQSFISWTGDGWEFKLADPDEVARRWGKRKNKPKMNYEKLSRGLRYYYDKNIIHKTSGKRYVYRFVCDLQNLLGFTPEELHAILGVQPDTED
Summary of the method: as §1

ETV7 = target: T9, ETV7 (Homo sapiens, UniProt Q9Y603 1-341); conditions: protein: recombinant; tags: N-terminal GST; dsDNA, one strand shown
T9 sequence: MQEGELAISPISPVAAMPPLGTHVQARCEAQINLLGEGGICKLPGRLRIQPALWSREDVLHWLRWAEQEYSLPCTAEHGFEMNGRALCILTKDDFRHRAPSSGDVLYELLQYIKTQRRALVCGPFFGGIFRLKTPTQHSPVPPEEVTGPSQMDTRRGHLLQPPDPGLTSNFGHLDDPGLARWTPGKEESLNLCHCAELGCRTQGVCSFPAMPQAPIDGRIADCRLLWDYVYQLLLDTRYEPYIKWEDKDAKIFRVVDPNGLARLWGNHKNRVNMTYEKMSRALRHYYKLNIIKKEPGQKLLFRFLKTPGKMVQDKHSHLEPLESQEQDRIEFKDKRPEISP
Summary of the method: as §1

ELF5 = target: T10, ELF5 (Homo sapiens, UniProt Q9UKW6-2 1-255); conditions: protein: recombinant; tags: N-terminal GST; dsDNA, one strand shown
T10 sequence: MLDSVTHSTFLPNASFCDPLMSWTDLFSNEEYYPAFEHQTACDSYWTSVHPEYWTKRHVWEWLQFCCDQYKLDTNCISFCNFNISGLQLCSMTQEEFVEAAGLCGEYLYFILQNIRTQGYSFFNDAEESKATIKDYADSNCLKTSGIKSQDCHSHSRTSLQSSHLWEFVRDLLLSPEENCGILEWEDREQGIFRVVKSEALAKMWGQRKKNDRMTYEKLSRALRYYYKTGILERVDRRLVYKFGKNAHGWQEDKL
Summary of the method: as §1

With GCGATA the binding signal (GABPA) was 1 fold enrichment (6-mer frequency, TF over GST control), the binding signal (ERG) was 1 fold enrichment (6-mer frequency, TF over GST control) and the binding signal (SPI1) was 1.03 fold enrichment (6-mer frequency, TF over GST control). For the same sequence, the binding signal (SPIB) was 1.02 fold enrichment (6-mer frequency, TF over GST control), the binding signal (ELK3) was 1.1 fold enrichment (6-mer frequency, TF over GST control) and the binding signal (HSF1) was 1.06 fold enrichment (6-mer frequency, TF over GST control). For the same sequence, the binding signal (ELK4) was 1.07 fold enrichment (6-mer frequency, TF over GST control), the binding signal (ETV2) was 1.11 fold enrichment (6-mer frequency, TF over GST control) and the binding signal (ELF3) was 1.02 fold enrichment (6-mer frequency, TF over GST control). The binding signal (CRX) was 1.11 fold enrichment (6-mer frequency, TF over GST control), the binding signal (ETV3L) was 1.03 fold enrichment (6-mer frequency, TF over GST control) and the binding signal (ETS2) was 1.04 fold enrichment (6-mer frequency, TF over GST control). For the same sequence, the binding signal (ETV7) was 1.06 fold enrichment (6-mer frequency, TF over GST control) and the binding signal (ELF5) was 1.02 fold enrichment (6-mer frequency, TF over GST control).
